# Results reported in PMC7862700, “An all-to-all approach to the identification of sequence-specific readers for epigenetic DNA modifications on cytosine”.
# Assays:
# Assay in all cases: DAPPL (digital affinity profiling via proximity ligation, sequencing); 10 mM Tris-HCl pH 7.5, 50 mM NaCl, 1 mM DTT, 4% glycerol, room temperature, 30 min; GST-TFs on glutathione beads, 16-mer random dsDNA library, 0.1% formaldehyde crosslink after washing; high values mean tight binding
# FEV = target: T1, FEV (Homo sapiens, UniProt Q99581 1-238); details: protein: recombinant; tags: N-terminal GST; dsDNA, one strand shown
# T1 sequence: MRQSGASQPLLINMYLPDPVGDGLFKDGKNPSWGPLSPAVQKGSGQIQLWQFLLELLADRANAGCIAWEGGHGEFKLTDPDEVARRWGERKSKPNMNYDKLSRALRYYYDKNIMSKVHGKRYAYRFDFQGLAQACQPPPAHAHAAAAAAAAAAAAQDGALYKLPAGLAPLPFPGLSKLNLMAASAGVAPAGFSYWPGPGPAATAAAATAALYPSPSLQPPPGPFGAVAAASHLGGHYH
# Procedure, shortened: (§1)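 Yeast served to express human transcription factors as GST fusions, which were then captured on glutathione beads and labelled with DNA barcodes. Pooled with a tag-only sample, they were incubated with 200 nmole of a 16-mer random double-stranded DNA library for 30 min at room temperature in Tris/NaCl/DTT/glycerol buffer, washed, crosslinked with 0.1% formaldehyde, ligated by proximity, amplified by PCR and sequenced. Dividing each hexamer's read frequency for a factor by its frequency for the tag-only sample gives the binding signal.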
# ETV5 = ETV5 (Homo sapiens, UniProt P41161 1-510); details: protein: recombinant; tags: N-terminal GST; dsDNA, one strand shown
# ETV5, sequence (P41161 whole entry): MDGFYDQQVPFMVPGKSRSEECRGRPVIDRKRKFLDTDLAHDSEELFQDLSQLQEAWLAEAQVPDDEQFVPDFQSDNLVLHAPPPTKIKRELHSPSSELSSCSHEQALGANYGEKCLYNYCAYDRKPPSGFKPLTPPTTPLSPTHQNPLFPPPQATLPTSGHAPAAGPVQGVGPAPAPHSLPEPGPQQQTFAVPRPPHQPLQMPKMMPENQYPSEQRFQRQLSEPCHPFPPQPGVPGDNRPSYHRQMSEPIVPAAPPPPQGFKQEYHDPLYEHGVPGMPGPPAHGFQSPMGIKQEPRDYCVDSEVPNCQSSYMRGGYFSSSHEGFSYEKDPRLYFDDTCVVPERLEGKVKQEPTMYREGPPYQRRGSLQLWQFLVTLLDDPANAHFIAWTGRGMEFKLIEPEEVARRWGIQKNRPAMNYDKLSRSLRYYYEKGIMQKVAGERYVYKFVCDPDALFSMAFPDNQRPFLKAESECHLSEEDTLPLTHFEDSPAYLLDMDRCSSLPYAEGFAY
# Procedure, shortened: as §1
# HSF1 = HSF1 (Homo sapiens, UniProt Q00613 1-529); details: protein: recombinant; tags: N-terminal GST; chain copies: 3; dsDNA, one strand shown
# HSF1, sequence (Q00613 whole entry): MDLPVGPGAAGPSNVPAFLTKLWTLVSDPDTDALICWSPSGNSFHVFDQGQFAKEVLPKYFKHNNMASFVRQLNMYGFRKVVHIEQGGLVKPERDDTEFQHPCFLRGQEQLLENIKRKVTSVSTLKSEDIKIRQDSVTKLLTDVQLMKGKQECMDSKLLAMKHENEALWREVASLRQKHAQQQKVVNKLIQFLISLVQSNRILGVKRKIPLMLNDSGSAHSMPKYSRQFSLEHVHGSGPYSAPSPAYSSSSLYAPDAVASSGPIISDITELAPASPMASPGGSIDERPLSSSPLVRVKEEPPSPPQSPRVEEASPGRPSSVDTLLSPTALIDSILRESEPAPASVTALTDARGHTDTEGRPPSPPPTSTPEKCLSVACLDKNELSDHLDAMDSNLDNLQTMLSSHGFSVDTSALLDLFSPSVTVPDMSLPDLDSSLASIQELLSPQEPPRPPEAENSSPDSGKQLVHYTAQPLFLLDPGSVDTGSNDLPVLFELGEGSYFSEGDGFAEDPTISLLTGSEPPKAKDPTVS
# Procedure, shortened: as §1
# SPIC = target: T2, SPIC (Homo sapiens, UniProt Q8N5J4 1-248); details: protein: recombinant; tags: N-terminal GST; dsDNA, one strand shown
# T2 sequence: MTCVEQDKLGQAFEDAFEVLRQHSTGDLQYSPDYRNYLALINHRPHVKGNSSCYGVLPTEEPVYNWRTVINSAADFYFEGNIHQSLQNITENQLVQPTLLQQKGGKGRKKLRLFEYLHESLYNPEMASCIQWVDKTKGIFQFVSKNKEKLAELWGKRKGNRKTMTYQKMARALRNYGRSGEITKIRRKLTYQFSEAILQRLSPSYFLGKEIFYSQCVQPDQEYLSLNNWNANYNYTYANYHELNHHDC
# Procedure, shortened: as §1
# ELF4 = ELF4 (Homo sapiens, UniProt Q99607 1-663); details: protein: recombinant; tags: N-terminal GST; dsDNA, one strand shown
# ELF4, sequence (Q99607 whole entry): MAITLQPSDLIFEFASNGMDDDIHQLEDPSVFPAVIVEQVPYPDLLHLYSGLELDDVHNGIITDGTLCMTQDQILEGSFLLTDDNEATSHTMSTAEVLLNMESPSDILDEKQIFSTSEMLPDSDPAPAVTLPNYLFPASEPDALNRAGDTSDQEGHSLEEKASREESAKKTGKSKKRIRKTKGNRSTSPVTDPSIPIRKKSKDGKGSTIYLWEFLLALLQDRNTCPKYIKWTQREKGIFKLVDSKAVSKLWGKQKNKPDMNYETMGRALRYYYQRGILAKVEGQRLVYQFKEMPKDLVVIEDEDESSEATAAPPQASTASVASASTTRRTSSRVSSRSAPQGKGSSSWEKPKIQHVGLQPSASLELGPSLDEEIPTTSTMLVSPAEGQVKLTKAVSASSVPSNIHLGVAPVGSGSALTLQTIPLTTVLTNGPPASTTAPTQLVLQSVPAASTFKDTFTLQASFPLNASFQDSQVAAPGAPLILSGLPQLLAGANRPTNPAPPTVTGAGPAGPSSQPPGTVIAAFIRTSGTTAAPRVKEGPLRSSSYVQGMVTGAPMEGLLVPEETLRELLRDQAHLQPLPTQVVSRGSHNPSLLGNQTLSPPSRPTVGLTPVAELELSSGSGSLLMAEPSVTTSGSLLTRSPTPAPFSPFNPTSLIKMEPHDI
# Procedure, shortened: as §1
# ELK4 = target: T3, ELK4 (Homo sapiens, UniProt P28324-2 1-405); details: protein: recombinant; tags: N-terminal GST; dsDNA, one strand shown
# T3 sequence: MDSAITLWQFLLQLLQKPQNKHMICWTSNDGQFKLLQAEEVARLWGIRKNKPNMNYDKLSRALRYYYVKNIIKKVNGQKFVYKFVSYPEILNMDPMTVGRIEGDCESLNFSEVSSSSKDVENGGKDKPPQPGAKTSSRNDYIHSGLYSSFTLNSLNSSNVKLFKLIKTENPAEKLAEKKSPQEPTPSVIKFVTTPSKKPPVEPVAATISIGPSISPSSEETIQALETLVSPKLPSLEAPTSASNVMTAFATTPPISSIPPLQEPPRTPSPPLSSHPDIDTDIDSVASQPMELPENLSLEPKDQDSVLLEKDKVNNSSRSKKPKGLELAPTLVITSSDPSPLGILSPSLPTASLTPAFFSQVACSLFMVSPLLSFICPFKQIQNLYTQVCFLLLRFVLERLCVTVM
# Procedure, shortened: as §1
# ETV2 = target: T4, ETV2 (Homo sapiens, UniProt O00321 1-342); details: protein: recombinant; tags: N-terminal GST; dsDNA, one strand shown
# T4 sequence: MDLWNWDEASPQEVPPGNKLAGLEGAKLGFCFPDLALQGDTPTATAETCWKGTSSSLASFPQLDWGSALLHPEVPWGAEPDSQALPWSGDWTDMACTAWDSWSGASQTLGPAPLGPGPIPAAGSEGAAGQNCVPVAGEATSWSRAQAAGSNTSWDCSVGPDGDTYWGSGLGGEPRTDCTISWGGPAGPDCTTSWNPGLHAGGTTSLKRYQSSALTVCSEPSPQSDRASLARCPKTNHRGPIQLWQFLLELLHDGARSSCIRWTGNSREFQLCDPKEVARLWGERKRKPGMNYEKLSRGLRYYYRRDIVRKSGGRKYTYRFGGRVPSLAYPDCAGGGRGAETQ
# Procedure, shortened: as §1
# ELF3 = target: T5, ELF3 (Homo sapiens, UniProt P78545 1-371); details: protein: recombinant; tags: N-terminal GST; dsDNA, one strand shown
# T5 sequence: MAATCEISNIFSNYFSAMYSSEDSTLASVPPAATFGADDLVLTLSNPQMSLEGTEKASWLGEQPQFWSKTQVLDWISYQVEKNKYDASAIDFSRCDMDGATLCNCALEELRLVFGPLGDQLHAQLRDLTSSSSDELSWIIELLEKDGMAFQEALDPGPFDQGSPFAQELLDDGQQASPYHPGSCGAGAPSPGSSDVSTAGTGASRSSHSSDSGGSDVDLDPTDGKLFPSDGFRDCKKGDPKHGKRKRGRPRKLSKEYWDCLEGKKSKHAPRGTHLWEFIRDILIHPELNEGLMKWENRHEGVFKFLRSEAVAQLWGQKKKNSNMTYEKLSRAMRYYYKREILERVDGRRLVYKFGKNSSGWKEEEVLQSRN
# Procedure, shortened: as §1
# CRX = CRX (Homo sapiens, UniProt O43186 1-299); details: protein: recombinant; tags: N-terminal GST; dsDNA, one strand shown
# CRX, sequence (O43186 whole entry): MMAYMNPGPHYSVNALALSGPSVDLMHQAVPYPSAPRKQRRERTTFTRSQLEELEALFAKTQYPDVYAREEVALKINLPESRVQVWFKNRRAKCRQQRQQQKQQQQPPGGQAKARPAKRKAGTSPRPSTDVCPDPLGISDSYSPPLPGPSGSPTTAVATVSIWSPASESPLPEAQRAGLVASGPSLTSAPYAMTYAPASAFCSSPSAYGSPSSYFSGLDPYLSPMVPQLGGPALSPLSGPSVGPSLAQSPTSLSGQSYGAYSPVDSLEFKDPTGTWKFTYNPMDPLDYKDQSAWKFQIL
# Procedure, shortened: as §1
# ETV1 = ETV1 (Homo sapiens, UniProt P50549 1-477); details: protein: recombinant; tags: N-terminal GST; dsDNA, one strand shown
# ETV1, sequence (P50549 whole entry): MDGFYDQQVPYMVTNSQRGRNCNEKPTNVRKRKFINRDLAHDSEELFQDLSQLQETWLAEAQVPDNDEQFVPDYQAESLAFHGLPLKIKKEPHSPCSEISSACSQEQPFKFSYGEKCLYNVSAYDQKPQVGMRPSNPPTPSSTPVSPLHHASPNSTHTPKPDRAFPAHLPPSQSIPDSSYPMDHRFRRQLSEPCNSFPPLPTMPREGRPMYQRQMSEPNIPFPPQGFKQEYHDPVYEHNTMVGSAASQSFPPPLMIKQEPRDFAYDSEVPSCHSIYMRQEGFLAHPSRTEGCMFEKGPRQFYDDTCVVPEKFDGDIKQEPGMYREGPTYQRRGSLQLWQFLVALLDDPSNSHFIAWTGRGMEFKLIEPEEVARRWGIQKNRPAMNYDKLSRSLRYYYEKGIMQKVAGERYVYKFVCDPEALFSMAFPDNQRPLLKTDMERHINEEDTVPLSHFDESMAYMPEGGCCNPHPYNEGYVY
# Procedure, shortened: as §1
# ERF = target: T6, ERF (Homo sapiens, UniProt P50548 1-548); details: protein: recombinant; tags: N-terminal GST; dsDNA, one strand shown
# T6 sequence: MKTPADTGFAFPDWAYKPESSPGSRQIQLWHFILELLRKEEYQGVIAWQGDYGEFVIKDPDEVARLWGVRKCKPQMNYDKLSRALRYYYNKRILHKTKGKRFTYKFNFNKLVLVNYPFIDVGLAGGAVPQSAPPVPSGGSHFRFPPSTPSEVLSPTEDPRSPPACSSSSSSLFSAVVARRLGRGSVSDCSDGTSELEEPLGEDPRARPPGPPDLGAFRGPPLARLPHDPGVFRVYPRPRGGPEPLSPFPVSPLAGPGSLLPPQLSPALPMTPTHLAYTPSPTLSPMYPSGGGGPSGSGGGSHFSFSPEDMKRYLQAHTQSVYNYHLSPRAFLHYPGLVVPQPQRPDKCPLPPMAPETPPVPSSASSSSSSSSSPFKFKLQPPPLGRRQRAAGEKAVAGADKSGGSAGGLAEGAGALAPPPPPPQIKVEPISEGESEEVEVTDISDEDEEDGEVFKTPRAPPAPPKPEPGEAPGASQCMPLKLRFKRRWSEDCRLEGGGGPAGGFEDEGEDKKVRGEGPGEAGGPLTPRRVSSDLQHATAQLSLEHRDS
# Procedure, shortened: as §1
# ETV3L = target: T7, ETV3L (Homo sapiens, UniProt Q6ZN32 1-361); details: protein: recombinant; tags: N-terminal GST; dsDNA, one strand shown
# T7 sequence: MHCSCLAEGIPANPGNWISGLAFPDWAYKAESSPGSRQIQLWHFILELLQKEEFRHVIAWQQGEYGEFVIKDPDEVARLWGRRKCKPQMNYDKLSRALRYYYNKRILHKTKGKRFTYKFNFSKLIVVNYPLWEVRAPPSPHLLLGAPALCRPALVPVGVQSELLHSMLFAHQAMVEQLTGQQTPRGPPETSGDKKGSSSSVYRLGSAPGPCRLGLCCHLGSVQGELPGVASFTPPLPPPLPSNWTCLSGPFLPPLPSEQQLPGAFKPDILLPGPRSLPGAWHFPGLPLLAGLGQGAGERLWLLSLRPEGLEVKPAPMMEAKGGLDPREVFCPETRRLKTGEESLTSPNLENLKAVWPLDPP
# Procedure, shortened: as §1
# ETS2 = target: T8, ETS2 (Homo sapiens, UniProt P15036 1-469); details: protein: recombinant; tags: N-terminal GST; dsDNA, one strand shown
# T8 sequence: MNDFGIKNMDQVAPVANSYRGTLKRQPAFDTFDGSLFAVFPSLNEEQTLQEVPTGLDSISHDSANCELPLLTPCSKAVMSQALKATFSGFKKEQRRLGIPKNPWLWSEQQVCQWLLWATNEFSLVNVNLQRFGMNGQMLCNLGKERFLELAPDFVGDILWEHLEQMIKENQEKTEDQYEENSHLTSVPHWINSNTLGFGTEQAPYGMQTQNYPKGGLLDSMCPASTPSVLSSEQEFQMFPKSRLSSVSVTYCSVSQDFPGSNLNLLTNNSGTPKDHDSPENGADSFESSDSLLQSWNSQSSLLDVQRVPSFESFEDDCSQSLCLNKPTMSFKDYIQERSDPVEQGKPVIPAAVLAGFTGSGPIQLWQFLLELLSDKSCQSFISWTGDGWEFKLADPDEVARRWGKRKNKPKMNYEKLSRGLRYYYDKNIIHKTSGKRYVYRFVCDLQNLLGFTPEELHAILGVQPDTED
# Procedure, shortened: as §1
# SPDEF = target: T9, SPDEF (Homo sapiens, UniProt O95238 1-335); details: protein: recombinant; tags: N-terminal GST; dsDNA, one strand shown
# T9 sequence: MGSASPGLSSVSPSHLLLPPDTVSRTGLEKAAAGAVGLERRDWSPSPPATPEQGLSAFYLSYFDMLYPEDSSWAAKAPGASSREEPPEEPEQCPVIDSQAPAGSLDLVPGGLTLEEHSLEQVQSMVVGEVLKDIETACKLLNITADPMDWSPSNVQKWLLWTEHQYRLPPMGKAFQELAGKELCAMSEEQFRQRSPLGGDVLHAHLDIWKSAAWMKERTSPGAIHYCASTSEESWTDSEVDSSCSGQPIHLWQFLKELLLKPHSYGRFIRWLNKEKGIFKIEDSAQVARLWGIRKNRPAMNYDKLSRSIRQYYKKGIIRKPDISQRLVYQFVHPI
# Procedure, shortened: as §1
# ETV7 = target: T10, ETV7 (Homo sapiens, UniProt Q9Y603 1-341); details: protein: recombinant; tags: N-terminal GST; dsDNA, one strand shown
# T10 sequence: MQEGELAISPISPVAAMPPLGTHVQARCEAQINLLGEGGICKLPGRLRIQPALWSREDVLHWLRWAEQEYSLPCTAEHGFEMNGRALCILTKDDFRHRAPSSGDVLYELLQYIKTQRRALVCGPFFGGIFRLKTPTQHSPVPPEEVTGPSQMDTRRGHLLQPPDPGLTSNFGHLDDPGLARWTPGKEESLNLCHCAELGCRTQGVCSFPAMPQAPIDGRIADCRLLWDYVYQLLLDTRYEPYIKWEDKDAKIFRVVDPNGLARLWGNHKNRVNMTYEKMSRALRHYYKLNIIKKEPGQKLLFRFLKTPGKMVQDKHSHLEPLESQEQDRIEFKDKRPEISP
# Procedure, shortened: as §1
# ELF5 = target: T11, ELF5 (Homo sapiens, UniProt Q9UKW6-2 1-255); details: protein: recombinant; tags: N-terminal GST; dsDNA, one strand shown
# T11 sequence: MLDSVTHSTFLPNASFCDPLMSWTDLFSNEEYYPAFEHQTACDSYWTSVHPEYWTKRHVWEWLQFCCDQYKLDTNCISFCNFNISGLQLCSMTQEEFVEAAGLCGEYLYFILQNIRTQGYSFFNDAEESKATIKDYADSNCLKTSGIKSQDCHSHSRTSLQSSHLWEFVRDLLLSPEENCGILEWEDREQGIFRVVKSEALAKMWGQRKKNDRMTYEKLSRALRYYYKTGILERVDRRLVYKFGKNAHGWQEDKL
# Procedure, shortened: as §1
# ETV3 = target: T12, ETV3 (Homo sapiens, UniProt P41162-2 1-143); details: protein: recombinant; tags: N-terminal GST; dsDNA, one strand shown
# T12 sequence: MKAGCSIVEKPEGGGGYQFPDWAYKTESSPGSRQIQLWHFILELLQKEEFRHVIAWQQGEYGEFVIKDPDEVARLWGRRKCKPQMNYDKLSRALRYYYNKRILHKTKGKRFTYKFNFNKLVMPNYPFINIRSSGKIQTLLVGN
# Procedure, shortened: as §1
# ETV6 = ETV6 (Homo sapiens, UniProt P41212 1-452); details: protein: recombinant; tags: N-terminal GST; dsDNA, one strand shown
# ETV6, sequence (P41212 whole entry): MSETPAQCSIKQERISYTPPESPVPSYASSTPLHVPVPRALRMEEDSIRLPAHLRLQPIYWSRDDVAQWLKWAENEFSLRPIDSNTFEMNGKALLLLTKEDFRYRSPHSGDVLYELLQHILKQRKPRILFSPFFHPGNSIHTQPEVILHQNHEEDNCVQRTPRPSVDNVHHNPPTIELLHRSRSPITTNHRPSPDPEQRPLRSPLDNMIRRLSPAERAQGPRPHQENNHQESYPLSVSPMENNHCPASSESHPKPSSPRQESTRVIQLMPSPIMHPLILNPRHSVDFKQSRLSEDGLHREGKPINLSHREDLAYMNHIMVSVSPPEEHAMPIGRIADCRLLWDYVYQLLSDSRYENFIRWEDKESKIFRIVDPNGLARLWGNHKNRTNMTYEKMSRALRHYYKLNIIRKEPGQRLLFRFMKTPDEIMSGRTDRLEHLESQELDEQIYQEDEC
# Procedure, shortened: as §1
sequence,measurement,setting,value
AAAAAA,binding signal,FEV,"1.37 fold enrichment (6-mer frequency, TF over GST control)"
same,binding signal,ETV5,"1.35 fold enrichment (6-mer frequency, TF over GST control)"
same,binding signal,HSF1,"1.41 fold enrichment (6-mer frequency, TF over GST control)"
same,binding signal,SPIC,"1.29 fold enrichment (6-mer frequency, TF over GST control)"
same,binding signal,ELF4,"1.37 fold enrichment (6-mer frequency, TF over GST control)"
same,binding signal,ELK4,"1.23 fold enrichment (6-mer frequency, TF over GST control)"
same,binding signal,ETV2,"1.35 fold enrichment (6-mer frequency, TF over GST control)"
same,binding signal,ELF3,"1.26 fold enrichment (6-mer frequency, TF over GST control)"
same,binding signal,CRX,"1.22 fold enrichment (6-mer frequency, TF over GST control)"
same,binding signal,ETV1,"1.27 fold enrichment (6-mer frequency, TF over GST control)"
same,binding signal,ERF,"1.35 fold enrichment (6-mer frequency, TF over GST control)"
same,binding signal,ETV3L,"1.28 fold enrichment (6-mer frequency, TF over GST control)"
same,binding signal,ETS2,"1.34 fold enrichment (6-mer frequency, TF over GST control)"
same,binding signal,SPDEF,"1.21 fold enrichment (6-mer frequency, TF over GST control)"
same,binding signal,ETV7,"1.31 fold enrichment (6-mer frequency, TF over GST control)"
same,binding signal,ELF5,"1.29 fold enrichment (6-mer frequency, TF over GST control)"
same,binding signal,ETV3,"1.33 fold enrichment (6-mer frequency, TF over GST control)"
same,binding signal,ETV6,"1.35 fold enrichment (6-mer frequency, TF over GST control)"
